These results are taken from PubChem BioAssay.

Records with an inconclusive call do not appear. Active and inactive are the calls of the source. Unless noted, cut-off not given; nearly all actives show AC50 up to about 26 µM.

The term AC50 denotes the concentration giving half of the maximal activity seen. For orientation: IC50 means the concentration that inhibits the measured activity by half. As usually defined, the viability is a read-out of living cells in per cent, often relative to untreated cells.

Experiment [1] can be described thus: growth inhibition of DIPG glioma cells, dose response, cell-based, SU-DIPG-XVII, MIPE5.0, CellTiter-Glo, qHTS (AID 1347060).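 On AC50: cells exposed to compound for 48 hours before viability readout.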 Particulars: SU-DIPG-XVII viability, CellTiter-Glo ATP luminescence. A general note: Cellular ATP, detected with luciferase, serves as a proxy for viable cell number.
Experiment [2] in a line: growth inhibition of DIPG glioma cells, dose response, cell-based, SU-DIPG-XIII, MIPE4.0, CellTiter-Glo, qHTS (AID 1347061; cut-off not given, nearly all actives have AC50 up to about 37 µM;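 further: cells exposed to compound for 48 hours before readout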). Particulars: SU-DIPG-XIII viability, CellTiter-Glo ATP luminescence.
Experiment [3] can be described thus: growth inhibition of DIPG glioma cells, dose response, cell-based, JHH-DIPG-1, MIPE4.0, CellTiter-Glo, qHTS (AID 1347062; cut-off not given, nearly all actives have AC50 up to about 27 µM;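 on AC50: cells exposed to compound for two days before readout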). The note with it: JHH-DIPG-1 viability, CellTiter-Glo ATP luminescence.
The nature of experiment [4]: growth inhibition of DIPG glioma cells, dose response, cell-based, SU-DIPG-IV, MIPE4.0, CellTiter-Glo, qHTS (AID 1347063; cut-off not given, nearly all actives have AC50 up to about 30 µM;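 further: compound exposure lasted 48 hours before the viability readout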). The note with it: SU-DIPG-IV viability, CellTiter-Glo ATP luminescence.
Experiment [5] can be described thus: growth inhibition of DIPG glioma cells, dose response, cell-based, SU-DIPG-XIII, MIPE5.0, CellTiter-Glo, qHTS (AID 1347064; cut-off not given, nearly all actives have AC50 up to about 23 µM;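 on AC50: cells exposed to compound for 48 hours before the viability read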). Particulars: SU-DIPG-XIII viability, CellTiter-Glo ATP luminescence.
Experiment [6] in a line: viability loss in pontine glioma line – cell-based, SU-DIPG-XXV, MIPE5.0, CellTiter-Glo, qHTS, dose response (AID 1347065).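 Further: cells exposed to compound for 48 hours before ATP readout.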 Particulars: CellTiter-Glo ATP luminescence.
The nature of experiment [7]: SU-DIPG-VI glioma cell viability, MIPE4.0 library, CellTiter-Glo luminescence, qHTS (AID 1347066; cut-off not given, nearly all actives have AC50 up to about 30 µM;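 further: cells exposed to compound for 48 hours before readout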). Particulars: CellTiter-Glo ATP luminescence.
A short description of experiment [8]: JHH-DIPG-1 glioma cell viability, MIPE5.0 library, CellTiter-Glo luminescence, qHTS (AID 1347067).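 Further: cells exposed to compound for 48 hours before readout.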 Particulars: JHH-DIPG-1 glioma viability, CellTiter-Glo ATP luminescence.
Experiment [9] is described as follows: SU-DIPG-XXV glioma cell viability, MIPE5.0 library, qHTS (AID 1347068; cut-off not given, nearly all actives have IC50 up to about 30 µM;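 on IC50: cells exposed to compound for 48 hours before viability readout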).
The nature of experiment [10]: sensitizers of A549 cells to miR-34 induction, primary screen, imaging, A549 dox-inducible miR-34, nuclei and caspase counts (AID 1347080;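 active means compounds whose cell count with miR-34 switched on is under 0.7 times the count with it off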). The note with it: A549 miR-34 inducible, Hoechst nuclei count, 48 h.
A short description of experiment [11]: modifiers of HSF1 nuclear foci, imaging, Selleck Cancer Library (AID 1347162; in the data active means plate-normalised HSF1 focus index below about 0.46). Particulars: human cells, at 10 µM; SSMD: measured here: HSF1 foci SSMD mean; cell count: measured here: cell number; plate-normalised HSF1 focus index: stronger effect = lower value.
Experiment [12] in a line: survival rescue of mitochondrial mutant cells in low glucose, primary screen, MELAS cybrids, Rieske KO mouse fibroblasts, CellTiter-Glo (AID 1508586;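 active means mean z-score across replicates of 1.96 or higher in either the MELAS or the Rieske mutant cell line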;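 further: z relative to plate mean and SD of compound and empty wells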).
Experiment [13] can be described thus: ovarian cancer cell viability with rucaparib, profiling panel, oncology-focused library, rucaparib conditional (AID 1508598;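 active means normalized viability below 100% at a tested concentration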). The note with it: patient-derived ovarian cancer cells, CellTiter-Glo viability, 144 h, stronger effect = lower value.
[14] abbreviates: stronger effect = lower value, cell number ratio, induced over uninduced.
Setting [15] is: measured here: relative caspase fold change +Dox/-Dox.
[16] abbreviates: measured here: total cells with miR-34 induction, stronger effect = lower value.
Where [17] appears, read: measured here: total cells without miR-34 induction.

Consider `O=C(O)[C@@H](c1ccc(OCc2ccc3ccccc3n2)cc1)C1CCCC1`, for which the compound was classed as inactive in experiment [1], in experiment [2], in [3], in experiment [4], in [5] and in [6]. Besides, the call in experiment [7], in experiment [8] and in [9] was inactive.
As to `COc1cccc2nc(-c3cccs3)nc(NN3C(=O)C=C(C)C3=O)c12`, the AC50 in experiment [1] was 0.833 µM (active); in [2], 10.5 µM (active); in [3] it was 16.6 µM (active); in experiment [4], 0.296 µM (active); in experiment [5], 2.09 µM (active); in experiment [6], 1.66 µM (active). Moreover, the AC50 is 3.72 µM (active) in experiment [7] and 2.35 µM (active) in [8]. Moreover, the IC50 in [9] is 7.42 µM (active).
For the compound `COc1cc(O)c2c(c1)C1OC1C[C@H](O)[C@H](O)C(=O)/C=C\C[C@H](C)OC2=O` (some centres undefined), the AC50 is 0.661 µM (active) in experiment [1]; 0.662 µM (active) in [2]; 5.9 µM (active) in experiment [3]; 4.18 µM (active) in experiment [4]; 0.661 µM (active) in experiment [5]; 0.934 µM (active) in [6]. In addition, the figures for the AC50 in experiment [7] and in experiment [8] were 13.2 µM (active) and 4.17 µM (active), respectively. In experiment [9], the IC50 was 18.6 µM (active).
With `CC(=O)OC[C@@H]1O[C@@H](n2ccc(=O)[nH]c2=O)[C@H](OC(C)=O)[C@@H]1OC(C)=O`, the call in [1], in experiment [2], in experiment [3], in [4], in experiment [5] and in experiment [6] was inactive. The outcome in experiment [7], in experiment [8] and in experiment [9] was inactive.
As to `C=CCNC1=C2C[C@@H](C)C[C@H](OC)[C@H](O)[C@@H](C)/C=C(\C)[C@H](OC(N)=O)[C@@H](OC)/C=C\C=C(/C)C(=O)NC(=CC1=O)C2=O`, the AC50 in [1] was 1.18 µM (active); in [2] it was 1.05 µM (active); in [3], 2.64 µM (active); in experiment [4], 0.118 µM (active); in experiment [6], 7.42 µM (active); in experiment [7] it was 14.8 µM (active). Moreover, the AC50 in experiment [8] is 0.934 µM (active). In addition, the outcome in experiment [5] was inactive. Further, the IC50 in experiment [9] was 10.5 µM (active). For the same compound, the fold change in experiment [10] (setting [14]) is 1.02 (inactive); in experiment [10] (setting [15]) it was 1.33. Also, the values for the cell count in [10] (setting [16]) and in experiment [10] (setting [17]) were 1940 and 1900, respectively.
With `CC(C)[C@H](O)C(=O)N[C@@H](C)C(=O)N[C@@H]1C(=O)N(C)CCc2ccccc21`, the compound was classed as inactive in experiment [1], in experiment [2], in experiment [3], in experiment [4], in experiment [5] and in experiment [6]. The result in experiment [7], in [8] and in [9] was inactive.
In the case of `CCOC(=O)/C=C/[C@H](C[C@@H]1CCNC1=O)NC(=O)[C@@H](CC(=O)[C@@H](NC(=O)c1cc(C)on1)C(C)C)Cc1ccc(F)cc1`, the call in [1], in experiment [2], in experiment [3], in experiment [4], in [5] and in [6] was inactive. For the same compound, the outcome in [7], in experiment [8] and in [9] was inactive.
In the case of `Cc1cnc(Nc2ccc(CN3CCOCC3)cc2)nc1Nc1cccc(S(=O)(=O)NC(C)(C)C)c1`, the AC50 is 4.17 µM (active) in experiment [1]; 10.5 µM (active) in experiment [2]; 11.8 µM (active) in experiment [3]; 11.8 µM (active) in experiment [4]; 3.32 µM (active) in [5]; 3.32 µM (active) in [6]. For the same compound, the figures for the AC50 in [7] and in experiment [8] were 8.33 µM (active) and 5.9 µM (active), respectively. For the same compound, in experiment [9], the IC50 is 3.72 µM (active).
Consider `COc1ccc(S(=O)(=O)Nc2cc(-c3c(O)ccc4ccccc34)c(O)c3ccccc23)cc1`, for which the AC50 is 0.105 µM (active) in experiment [1]; 13.2 µM (active) in experiment [2]; 18.7 µM (active) in experiment [3]; 7.43 µM (active) in experiment [4]; 3.32 µM (active) in experiment [5]; 2.35 µM (active) in [6]. Besides, the AC50 in experiment [7] is 4.69 µM (active); in [8], 2.95 µM (active). The compound was classed as inactive in experiment [9].
On to `CC[C@@H](C)[C@H](NC(=O)[C@H](CC1CCCCC1)NC(=O)c1ccno1)C(=O)N1CCC2(CCc3ccccc32)CC1`, for which the compound was called inactive in experiment [1], in experiment [2], in experiment [3], in [4], in experiment [5] and in experiment [7]. The compound was classed as inactive in [8] and in experiment [9]. Further, the AC50 in experiment [6] is 11.8 µM (active).
For `COc1ncc(-c2ccc3nccc(-c4ccnnc4)c3c2)cc1NS(=O)(=O)c1ccc(F)cc1F`, the AC50 in [1] was 0.0263 µM (active); in [2], 0.0469 µM (active); in experiment [3] it was 1.66 µM (active); in experiment [4], 0.0105 µM (active); in [5], 0.0468 µM (active); in experiment [6], 0.0166 µM (active). Besides, the AC50 is 0.0332 µM (active) in [7] and 0.0934 µM (active) in experiment [8]. The IC50 in experiment [9] was 0.105 µM (active). In addition, the fold change is 1.04 (inactive) in experiment [10] (setting [14]) and 0.656 in experiment [10] (setting [15]). Also, the values for the cell count in experiment [10] (setting [16]), in [10] (setting [17]) and in experiment [11] were 1270, 1220 and 6380, respectively. For the same compound, the SSMD in [11] is -1.81. Moreover, the plate-normalised HSF1 focus index in [11] is 0.907 (inactive). In addition, the z-score in [12] (MELAS cybrid survival, CellTiter-Glo 48 h, stronger effect = higher value) was 1.15 (inactive); in experiment [12] (Rieske KO mouse fibroblast survival, CellTiter-Glo 72 h), -2.62. Also, the viability in experiment [13] (at 0.000305 µM, OCI-C5x cells, with rucaparib 10 µM, 100% = cells with rucaparib alone) is 107% (inactive); in [13] (at 0.000305 µM, OCI-C5x cells, without rucaparib) it was 105% (inactive); in experiment [13] (at 0.000305 µM, OCI-P5x cells, with rucaparib 20 µM, 100% = cells with rucaparib alone), 86.7% (active); in [13] (at 0.000305 µM, OCI-P5x cells, without rucaparib), 84.8% (active); in experiment [13] (at 0.00122 µM, OCI-C5x cells, with rucaparib 10 µM, 100% = cells with rucaparib alone), 84.7% (active); in experiment [13] (at 0.00122 µM, OCI-C5x cells, without rucaparib) it was 89.8% (active). The viability in [13] (at 0.00122 µM, OCI-P5x cells, with rucaparib 20 µM, 100% = cells with rucaparib alone) is 67.8% (active); in experiment [13] (at 0.00122 µM, OCI-P5x cells, without rucaparib), 69.1% (active); in [13] (at 0.00488 µM, OCI-C5x cells, with rucaparib 10 µM, 100% = cells with rucaparib alone), 62.5% (active); in experiment [13] (at 0.00488 µM, OCI-C5x cells, without rucaparib) it was 53.2% (active); in experiment [13] (at 0.00488 µM, OCI-P5x cells, with rucaparib 20 µM, 100% = cells with rucaparib alone) it was 43.9% (active); in [13] (at 0.00488 µM, OCI-P5x cells, without rucaparib), 46.3% (active). Also, the viability was 39.4% (active) in experiment [13] (at 0.0195 µM, OCI-C5x cells, with rucaparib 10 µM, 100% = cells with rucaparib alone); 37.6% (active) in experiment [13] (at 0.0195 µM, OCI-C5x cells, without rucaparib); 31.6% (active) in [13] (at 0.0195 µM, OCI-P5x cells, with rucaparib 20 µM, 100% = cells with rucaparib alone); 27% (active) in experiment [13] (at 0.0195 µM, OCI-P5x cells, without rucaparib); 32.8% (active) in experiment [13] (at 0.0781 µM, OCI-C5x cells, with rucaparib 10 µM, 100% = cells with rucaparib alone); 30.6% (active) in experiment [13] (at 0.0781 µM, OCI-C5x cells, without rucaparib). Further, the viability in [13] (at 0.0781 µM, OCI-P5x cells, with rucaparib 20 µM, 100% = cells with rucaparib alone) was 24.3% (active); in experiment [13] (at 0.0781 µM, OCI-P5x cells, without rucaparib) it was 17.1% (active); in experiment [13] (at 0.313 µM, OCI-C5x cells, with rucaparib 10 µM, 100% = cells with rucaparib alone) it was 23.7% (active); in [13] (at 0.313 µM, OCI-C5x cells, without rucaparib), 23.6% (active); in [13] (at 0.313 µM, OCI-P5x cells, with rucaparib 20 µM, 100% = cells with rucaparib alone), 17.6% (active); in experiment [13] (at 0.313 µM, OCI-P5x cells, without rucaparib) it was 11% (active). Moreover, the viability in experiment [13] (at 1.25 µM, OCI-C5x cells, with rucaparib 10 µM, 100% = cells with rucaparib alone) was 23.9% (active); in [13] (at 1.25 µM, OCI-C5x cells, without rucaparib), 23.5% (active); in experiment [13] (at 1.25 µM, OCI-P5x cells, with rucaparib 20 µM, 100% = cells with rucaparib alone), 13.9% (active); in [13] (at 1.25 µM, OCI-P5x cells, without rucaparib), 8.06% (active); in [13] (at 5 µM, OCI-C5x cells, with rucaparib 10 µM, 100% = cells with rucaparib alone), 10.5% (active); in experiment [13] (at 5 µM, OCI-C5x cells, without rucaparib), 9.68% (active). Further, the viability is 2.14% (active) in [13] (at 5 µM, OCI-P5x cells, with rucaparib 20 µM, 100% = cells with rucaparib alone) and 1.41% (active) in experiment [13] (at 5 µM, OCI-P5x cells, without rucaparib).
